In ChEMBL document CHEMBL3988442, “University of Dundee, Small-Polar-MMV Screening Library” (2021):
Where “and” joins values, the source holds several entries; their conditions need not be identical. Equal values may be shown once. For part of these data: Results with a measured potency or affinity are listed apart.

How the values were obtained:
Design in all cases: scale not given: direction of the effect not stated beside the values
[1] = biological target: Protein translocase subunit SecA (Escherichia coli (strain K12)) (UniProt P10408); assay: Assay to Identify E. coli SecA ATPase Inhibitors; assay type: functional; conditions: 30 µM
Chain of Protein translocase subunit SecA (Escherichia coli (strain K12)) (P10408 whole entry): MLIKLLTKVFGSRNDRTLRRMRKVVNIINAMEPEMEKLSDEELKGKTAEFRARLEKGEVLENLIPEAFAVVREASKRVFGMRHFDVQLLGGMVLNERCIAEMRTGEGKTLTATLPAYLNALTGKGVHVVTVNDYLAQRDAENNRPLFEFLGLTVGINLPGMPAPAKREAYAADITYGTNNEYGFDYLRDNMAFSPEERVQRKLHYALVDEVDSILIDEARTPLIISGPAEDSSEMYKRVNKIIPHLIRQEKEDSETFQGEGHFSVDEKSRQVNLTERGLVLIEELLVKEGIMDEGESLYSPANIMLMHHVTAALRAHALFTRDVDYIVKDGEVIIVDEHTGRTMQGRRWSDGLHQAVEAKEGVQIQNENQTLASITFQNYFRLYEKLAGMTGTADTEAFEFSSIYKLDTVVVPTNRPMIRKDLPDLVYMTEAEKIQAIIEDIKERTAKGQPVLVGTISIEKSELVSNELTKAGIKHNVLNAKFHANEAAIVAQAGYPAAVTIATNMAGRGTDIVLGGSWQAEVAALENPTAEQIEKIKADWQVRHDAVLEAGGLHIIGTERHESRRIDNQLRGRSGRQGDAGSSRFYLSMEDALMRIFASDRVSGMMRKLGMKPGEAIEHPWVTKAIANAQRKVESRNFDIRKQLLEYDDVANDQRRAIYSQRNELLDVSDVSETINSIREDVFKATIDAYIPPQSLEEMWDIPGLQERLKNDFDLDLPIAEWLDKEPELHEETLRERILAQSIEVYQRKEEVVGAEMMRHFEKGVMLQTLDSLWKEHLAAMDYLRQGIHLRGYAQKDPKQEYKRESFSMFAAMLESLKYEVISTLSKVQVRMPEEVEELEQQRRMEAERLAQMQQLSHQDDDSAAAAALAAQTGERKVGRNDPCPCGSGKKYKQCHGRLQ

[2] = biological target: T1, Ubiquitin-activating enzyme e1, putative (Leishmania donovani (strain BPK282A1)) (UniProt E9BSI1); assay: Leishmania donovani Ubiquitin Activating Enzyme (LdE1); assay type: functional; conditions: 30 µM
T1 sequence (whole entry): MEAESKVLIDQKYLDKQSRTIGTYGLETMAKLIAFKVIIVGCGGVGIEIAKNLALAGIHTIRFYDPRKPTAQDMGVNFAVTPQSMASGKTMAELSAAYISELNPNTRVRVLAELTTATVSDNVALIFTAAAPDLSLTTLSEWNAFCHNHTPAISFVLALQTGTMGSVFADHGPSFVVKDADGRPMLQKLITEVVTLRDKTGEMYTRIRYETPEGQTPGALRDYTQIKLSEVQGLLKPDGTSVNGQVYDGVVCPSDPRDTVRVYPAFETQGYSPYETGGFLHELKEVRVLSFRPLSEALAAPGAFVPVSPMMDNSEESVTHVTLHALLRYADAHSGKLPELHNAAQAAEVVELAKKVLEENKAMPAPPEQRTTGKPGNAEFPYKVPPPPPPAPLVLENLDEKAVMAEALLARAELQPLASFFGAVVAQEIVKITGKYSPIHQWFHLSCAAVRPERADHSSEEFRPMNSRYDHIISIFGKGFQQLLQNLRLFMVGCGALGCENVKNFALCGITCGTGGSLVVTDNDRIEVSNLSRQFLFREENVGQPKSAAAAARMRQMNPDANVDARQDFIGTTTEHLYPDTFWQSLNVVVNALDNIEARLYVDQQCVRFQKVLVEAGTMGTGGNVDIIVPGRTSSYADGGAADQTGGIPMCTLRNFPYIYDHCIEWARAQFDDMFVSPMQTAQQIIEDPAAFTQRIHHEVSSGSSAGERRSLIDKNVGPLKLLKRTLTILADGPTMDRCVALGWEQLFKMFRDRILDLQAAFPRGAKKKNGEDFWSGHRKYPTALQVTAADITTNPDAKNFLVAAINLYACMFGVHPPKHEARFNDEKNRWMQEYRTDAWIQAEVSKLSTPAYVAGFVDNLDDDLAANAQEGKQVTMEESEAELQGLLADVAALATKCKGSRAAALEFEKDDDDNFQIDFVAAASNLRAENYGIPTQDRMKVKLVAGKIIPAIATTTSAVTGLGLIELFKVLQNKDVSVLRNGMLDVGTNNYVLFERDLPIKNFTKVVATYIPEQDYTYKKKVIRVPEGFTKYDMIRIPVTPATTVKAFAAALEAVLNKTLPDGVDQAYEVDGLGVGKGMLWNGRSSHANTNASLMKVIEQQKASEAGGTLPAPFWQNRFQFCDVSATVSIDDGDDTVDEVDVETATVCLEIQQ

[3] = biological target: AMP-activated protein kinase, AMPK (Homo sapiens) (UniProt P54646+O43741+P54619+Q9UGJ0+Q9Y478+Q13131+Q9UGI9); assay: AMP-dependent Kinase enzyme assay. An in vitro enzyme assay that detects ADP turnover that is directly proportional to AMPK activity. This uses naive AMPK that is activated during the assay with MK-8722; assay type: functional; conditions: 30 µM
[4] = biological target: Sialic acid-binding Ig-like lectin 9 (Homo sapiens) (UniProt Q9Y336); assay: Hs-Siglec9 ALPHAscreen SOP 20170721; conditions: 10 µM
Chain of Sialic acid-binding Ig-like lectin 9 (Homo sapiens) (Q9Y336 whole entry): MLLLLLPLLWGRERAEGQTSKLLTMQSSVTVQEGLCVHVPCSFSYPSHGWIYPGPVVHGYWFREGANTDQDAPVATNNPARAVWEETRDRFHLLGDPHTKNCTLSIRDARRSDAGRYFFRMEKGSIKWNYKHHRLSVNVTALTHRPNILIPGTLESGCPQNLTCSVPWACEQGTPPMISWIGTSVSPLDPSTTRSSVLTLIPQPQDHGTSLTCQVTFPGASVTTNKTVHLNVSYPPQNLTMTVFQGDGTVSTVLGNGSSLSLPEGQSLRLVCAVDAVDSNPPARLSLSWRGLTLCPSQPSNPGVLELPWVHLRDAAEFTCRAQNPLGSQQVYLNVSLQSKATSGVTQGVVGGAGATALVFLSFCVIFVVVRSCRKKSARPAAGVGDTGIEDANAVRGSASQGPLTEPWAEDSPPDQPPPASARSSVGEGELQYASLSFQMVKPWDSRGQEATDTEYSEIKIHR

[5] = system: Trypanosoma cruzi; assay: Trypanosoma cruzi phosphomannomutase and mannose-1-phosphate guanylyltransferase assay; assay type: functional; conditions: 10 µM
[6] = biological target: T2, Arginase-2, mitochondrial (Homo sapiens) (UniProt P78540); assay: in vitro enzyme assay to detect the production of urea directly proportional to the activity of Arginase II; assay type: functional; note: in the data most compounds retested in dose-response had high values
T2 sequence (whole entry): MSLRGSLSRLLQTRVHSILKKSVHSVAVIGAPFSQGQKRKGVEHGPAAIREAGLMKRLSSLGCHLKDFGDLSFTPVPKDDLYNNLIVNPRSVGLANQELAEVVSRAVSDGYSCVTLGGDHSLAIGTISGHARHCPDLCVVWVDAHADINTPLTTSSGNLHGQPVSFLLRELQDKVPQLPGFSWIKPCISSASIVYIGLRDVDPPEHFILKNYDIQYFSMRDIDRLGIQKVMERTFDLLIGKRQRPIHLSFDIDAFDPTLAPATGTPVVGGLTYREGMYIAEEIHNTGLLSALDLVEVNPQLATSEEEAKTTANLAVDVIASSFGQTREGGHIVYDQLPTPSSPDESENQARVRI

[7] = biological target: T3, Proteasome subunit beta (Trypanosoma cruzi) (UniProt O96673); assay: Trypanosoma cruzi proteasome chymotrypsin-like activity (TcProtChymo) assay.; note: in the data most compounds retested in dose-response had high values; assay type: functional; conditions: 9.37 µM
T3 sequence (whole entry): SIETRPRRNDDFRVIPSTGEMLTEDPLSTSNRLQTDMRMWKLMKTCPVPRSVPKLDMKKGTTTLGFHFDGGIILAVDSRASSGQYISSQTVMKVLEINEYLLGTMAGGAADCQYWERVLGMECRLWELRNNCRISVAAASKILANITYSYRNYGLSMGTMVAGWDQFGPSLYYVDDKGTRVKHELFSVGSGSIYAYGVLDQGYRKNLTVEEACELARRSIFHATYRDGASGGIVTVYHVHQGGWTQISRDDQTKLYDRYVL

[8] = organism: Homo sapiens; assay: To identify inhibition of the IFN signalling (Jak-Stat) pathway via expression of an eGFP reporter gene under the control of an IFN-stimulated response element (ISRE) containing MxA promoter.; assay type: functional; conditions: 30 µM
[9] = biological target: T4, Tyrosyl-tRNA synthetase, putative (Trypanosoma cruzi (strain CL Brener)) (UniProt Q4DSP6); assay: Trypanosoma cruzi tyrosyl tRNA synthetase (TcYRS) _High Tyrosine SOP; assay type: functional; conditions: 30 µM; note: in the data most compounds retested in dose-response had high values
T4 sequence (whole entry): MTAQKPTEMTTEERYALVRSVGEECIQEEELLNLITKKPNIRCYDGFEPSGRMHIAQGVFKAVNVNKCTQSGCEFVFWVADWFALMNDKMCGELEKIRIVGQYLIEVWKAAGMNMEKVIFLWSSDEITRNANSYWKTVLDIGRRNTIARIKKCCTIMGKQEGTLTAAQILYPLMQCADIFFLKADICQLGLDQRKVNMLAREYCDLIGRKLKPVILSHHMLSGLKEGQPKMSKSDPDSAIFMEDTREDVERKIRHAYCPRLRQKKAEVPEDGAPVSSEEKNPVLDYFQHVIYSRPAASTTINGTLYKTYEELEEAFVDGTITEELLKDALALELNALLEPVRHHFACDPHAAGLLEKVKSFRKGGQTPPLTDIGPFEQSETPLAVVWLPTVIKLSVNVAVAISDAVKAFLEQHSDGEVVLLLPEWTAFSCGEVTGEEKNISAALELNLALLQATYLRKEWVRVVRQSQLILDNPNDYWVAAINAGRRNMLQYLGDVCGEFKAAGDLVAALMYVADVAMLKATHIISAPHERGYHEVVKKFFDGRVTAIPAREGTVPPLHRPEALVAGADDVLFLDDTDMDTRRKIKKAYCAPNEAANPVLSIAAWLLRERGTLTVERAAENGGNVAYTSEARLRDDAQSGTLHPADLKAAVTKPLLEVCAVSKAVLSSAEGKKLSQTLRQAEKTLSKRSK

[10] = biological target: T4, Tyrosyl-tRNA synthetase, putative (Trypanosoma cruzi (strain CL Brener)); assay: Trypanosoma cruzi tyrosyl tRNA synthetase (TcYRS) SOP; assay type: functional; conditions: 30 µM
[11] = biological target: Chromo domain-containing protein 1 (Saccharomyces cerevisiae (strain ATCC 204508 / S288c) (Baker's yeast)) (UniProt P32657); assay: ScCHD-1 Enzyme Inhibition Assay; assay type: functional; conditions: 30 µM; note: in the data most compounds retested in dose-response had high values
Chain of Chromo domain-containing protein 1 (Saccharomyces cerevisiae (strain ATCC 204508 / S288c) (Baker's yeast)) (P32657 whole entry, the tested form may be a part): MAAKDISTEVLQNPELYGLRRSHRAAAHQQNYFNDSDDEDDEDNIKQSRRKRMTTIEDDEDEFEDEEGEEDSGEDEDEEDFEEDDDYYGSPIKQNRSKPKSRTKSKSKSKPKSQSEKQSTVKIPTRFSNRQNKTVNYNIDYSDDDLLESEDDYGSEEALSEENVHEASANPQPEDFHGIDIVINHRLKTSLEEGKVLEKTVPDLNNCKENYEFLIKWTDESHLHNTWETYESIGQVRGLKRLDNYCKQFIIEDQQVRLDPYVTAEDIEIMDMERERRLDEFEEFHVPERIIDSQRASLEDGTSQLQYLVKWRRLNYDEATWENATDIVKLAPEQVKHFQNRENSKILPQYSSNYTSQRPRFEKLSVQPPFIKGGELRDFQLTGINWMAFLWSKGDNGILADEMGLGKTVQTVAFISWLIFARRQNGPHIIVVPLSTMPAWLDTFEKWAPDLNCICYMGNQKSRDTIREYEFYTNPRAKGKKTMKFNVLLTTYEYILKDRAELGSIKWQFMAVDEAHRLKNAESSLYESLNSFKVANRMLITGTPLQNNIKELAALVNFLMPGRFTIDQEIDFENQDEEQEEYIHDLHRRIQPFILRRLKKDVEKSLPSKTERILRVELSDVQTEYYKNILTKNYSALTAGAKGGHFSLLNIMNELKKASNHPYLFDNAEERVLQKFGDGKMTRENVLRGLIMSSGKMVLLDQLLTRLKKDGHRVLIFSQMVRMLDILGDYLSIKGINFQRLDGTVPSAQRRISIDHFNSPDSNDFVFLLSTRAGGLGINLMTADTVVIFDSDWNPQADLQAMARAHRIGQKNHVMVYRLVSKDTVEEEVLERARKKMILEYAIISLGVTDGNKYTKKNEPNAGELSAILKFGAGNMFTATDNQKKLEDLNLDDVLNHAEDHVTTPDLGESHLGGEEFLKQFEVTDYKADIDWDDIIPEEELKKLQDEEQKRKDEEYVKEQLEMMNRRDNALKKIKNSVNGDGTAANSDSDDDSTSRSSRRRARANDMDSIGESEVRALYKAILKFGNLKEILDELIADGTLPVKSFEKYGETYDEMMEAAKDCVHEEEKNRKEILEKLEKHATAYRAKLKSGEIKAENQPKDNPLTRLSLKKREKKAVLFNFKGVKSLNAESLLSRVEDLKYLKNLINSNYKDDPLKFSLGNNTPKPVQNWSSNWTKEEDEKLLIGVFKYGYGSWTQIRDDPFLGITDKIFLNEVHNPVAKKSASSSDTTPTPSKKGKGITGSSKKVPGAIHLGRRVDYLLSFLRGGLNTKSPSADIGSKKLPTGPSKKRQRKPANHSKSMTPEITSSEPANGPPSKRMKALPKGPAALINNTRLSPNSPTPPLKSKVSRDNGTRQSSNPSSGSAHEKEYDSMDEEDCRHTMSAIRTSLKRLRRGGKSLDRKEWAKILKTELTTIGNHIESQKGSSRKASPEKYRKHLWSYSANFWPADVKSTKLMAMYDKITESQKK

[12] = system: N/A; assay: Trypanosoma cruzi proteasome luciferase counter-screen; assay type: functional; conditions: 9.37 µM

SMILES	Percent Effect [1] [%]	Percent Effect [2] [%]	Percent Effect [3] [%]	Percent Effect [4] [%]	Percent Effect [5] [%]	Percent Effect ([6]; 30 µM) [%]	Percent Effect ([6]; 33.3 µM) [%]	Percent Effect [7]	Percent Effect [8] [%]	Percent Effect [9] [%]	Percent Effect [10] [%]	Percent Effect [11] [%]	Percent Effect [12]
COc1ccc(C2SC(C)=Nc3c2c(=O)[nH]n3C2CCCCC2)cc1O (configuration not stated)	1.71	17.3	0.637	-1.4	0.786	-3.78	-25.2	15.3%	39.9	43.4	48.7	-12.8	
COc1ccccc1Oc1ncccc1CNC(=O)[C@@H](C)NC(C)=O	-1.21	-4.17	-4.59	-7.34	-3.98	4.87	2.21	-0.526%	2.14	2.1	-2.56	2.74	
COc1c(CNC2CCc3c(Cl)cccc32)c(C)nn1C (configuration not stated)	-3.04	8	-13.3	15.4	7.89	1.62	14.1	16.2%	53.8	4.92	16.1	108	
CNC(=O)[C@@H]1C[C@H]2CN(C(=O)c3ccco3)C[C@H]2N1C	-1.85	2.67	-2.42	4.75	-3.67	-9.19	-21	3.76%	-3.26	4.17	5	-5.57	
c1cc(OCc2ccc3c(c2)OCCO3)ccc1CNC1CC1	5.92	0	13.6	-13.3	-7.3		-5.92	91.2% and 90% and 88.4%	23	-2.13	5.2	-5.94	63.7% and 65.3%
O=C(c1ccc(C2CCCO2)s1)N1Cc2ccccc2C1 (configuration not stated)	-2.89	-2.7	-1.29	1.79	-4.25		-2.86	55.5% and 35.5% and 40.2%	-5.94	-2.65	0	2.95	23.5% and 18.5%
Cc1nc(CN2CCCC(N(C)Cc3cscn3)C2)no1 (configuration not stated)	-5.04	5.2	-1.86	-3.2	7.54		-6.11	40.2% and 44.8% and 59.4%	17.1	3.81	11.8	-17.6	16.1% and 22%
Cc1ccc(N(C)C2CCN(C(=O)CCc3ccco3)CC2)nn1	-4.56	5.41	12.7	1.05	5.66		0.554	48.4% and 44.9% and 50.1%	8.17	22.8	23.2	3.63	12.6% and 9.51%
Cc1ccc(S(=O)(=O)Nc2ccc(-n3cccc3C(=O)O)c(C)c2)s1	-4.28	5.26	12.2	2.35	-5.55		9.47	29.7% and 25.9% and 32.3%	-7.51	-9.57	-15.6	4.9	14.7% and 12.8%
Cc1ccc(NCc2cncc3c2CCN(C(=O)C2CC=CC2)C3)nn1	-0.965	5.33	-0.665	8.87	1.74		-24.9	30.2% and 30.4% and 33.3%	-6.99	13.5	32.5	-6.63	16.9% and 15.1%
COc1cccc(C(=O)NCC(O)c2cccs2)c1 (configuration not stated)	-3.69	11	7.67	3.99	6.46		0	34.1% and 33.9% and 40.3%	-9.23	7.53	17.5	-3.59	6.45% and 13%
O=C(Nc1ccc(F)c(Br)c1)N1CCCC1	-2.64	-2.7	4.93	-0.317	-4.49		2.92	53.1% and 53% and 53.3%	18.2	-34.6	3.66	-3.18	8.61% and 7.62%
Cc1cc(C(C)C(=O)N2CCCN(Cc3cscn3)CC2)c(C)o1 (configuration not stated)	-0.889	21.1	-6.33	21.4	1.5		-4.98	31.9% and 34.8% and 34.4%	23.1	3.43	17.1	-9.64	4.24% and 9.24%
CCOc1ncccc1NC(=O)c1cc2c(s1)CCC2	1.48	9.72	8.31	7.26	2.82		-6.18	22.1% and 36.7% and 23%	9.51	4.21	10.3	63.8	13.8% and 15.3%
Cc1nc(CN2C[C@@H]3CN(C(=O)c4cccn4C)C[C@@H]3C2=O)cs1	1.08	13.5	1.31	-6.65	-4.2		-0.955	13.3% and 13.5% and 30.8%	11.3	3.24	15.4	-1.02	6.13% and 6.46%
O=C(N[C@@H]1CN(Cc2ccsc2)[C@@H]2CCCO[C@@H]21)C1CC1	-8.12	18.7	-4.7	2.36	-0.193		-57.9	37.3% and 23.2% and 22.2%	-2.14	4.17	17.5	-7.56	7.24% and 10.5%
